Entries with a potency or affinity are not part of this list. Records with an inconclusive call do not appear. Calls of active or inactive are those of the source. Unless noted, no rule for the calls is given here.
Experiments:
[1] = RMG-1 ovarian cancer cell viability loss – cherry-pick, dose response (AID 687029;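 active = signal drop whose fitted half-maximal concentration is at most twice the top valid dose, in every test run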;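 also: cells exposed to compound for 96 hours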)
[2] = IOSE-T80 viability loss, PAX8-independent line – cell-based, cherry-pick, selectivity assay for PAX8 inhibitor project, dose response (AID 687032;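 active = fitted half-maximal concentration for viability loss no higher than twice the top valid dose, in every repeat run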;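 also: cells exposed to compound for 96 h before reading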)
[3] = CMV-driven luciferase expression suppression in HEK293 – cell-based, luminescence, dry powder, counter-screen for Pax8 inhibitor project, dose response (AID 743020;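 active = signal-lowering compounds whose fitted half-maximal concentration is at or below twice the top tested dose in every run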;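 also: HEK293 cells stably expressing the CMV luciferase reporter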)
[4] = general cell-killing toxicity readout – plate reader, dry powder samples, cytotoxicity control for PAX8 inhibitor project, dose response (AID 743021)
[5] = IGROV1 cell killing – plate reader, dry powder samples, PAX8 inhibitor project, dose response (AID 743043);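 also: more negative means fewer viable cells or more cytotoxicity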
[6] = toxicity toward immortalized ovarian surface epithelium – cell-based, plate reader, dry powder samples, cytotoxicity control for PAX8 inhibitor project, dose response (AID 743045);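 also: more negative values mean more cell killing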
[7] = A2780 cell killing – plate reader, dry powder samples, cytotoxicity control, dose response (AID 743046)

Measured: outcome

COc1ccccc1-c1ccc2c(c1)[C@H]1[C@H](CCN1C(=O)C1CCCCC1)[C@@H](CO)N2
not listed: [7]
inactive: all other assays above

C[C@H]1CCCCO[C@@H](CN(C)Cc2ccc(C(F)(F)F)cc2)[C@@H](C)CN([C@@H](C)CO)C(=O)c2cc(NC(=O)Cc3ccccc3)ccc2O1
not listed: [7]
inactive: all other assays above

C[C@@H]1CCCCO[C@@H](CN(C)C(=O)Nc2cccc3ccccc23)[C@H](C)CN([C@H](C)CO)C(=O)c2cc(NS(=O)(=O)c3ccc(Cl)cc3)ccc2O1
not listed: [7]
inactive: all other assays above

C[C@@H]1CCCCO[C@@H](CN(C)C(=O)NC2CCCCC2)[C@H](C)CN([C@H](C)CO)C(=O)c2cc(NS(=O)(=O)c3ccc(Cl)cc3)ccc2O1
not listed: [7]
inactive: all other assays above

C[C@H]1CCCCO[C@H](CN(C)S(=O)(=O)c2ccc(F)cc2)[C@@H](C)CN([C@@H](C)CO)C(=O)c2cc(NS(=O)(=O)c3ccc(Cl)cc3)ccc2O1
inactive: all assays above

C[C@@H]1CCCCO[C@@H](CN(C)C(=O)c2ccccc2)[C@H](C)CN([C@H](C)CO)C(=O)c2cc(NC(=O)Nc3ccc(C(F)(F)F)cc3)ccc2O1
inactive: all assays above

C[C@H](CO)N1C[C@H](C)[C@H](CN(C)S(=O)(=O)c2ccc(Cl)cc2)OCCCC[C@H](C)Oc2ccc(NS(=O)(=O)c3ccc(Cl)cc3)cc2C1=O
inactive: all assays above

C[C@H](CO)N1C[C@H](C)[C@H](CN(C)Cc2ccc(C(F)(F)F)cc2)OCCCC[C@H](C)Oc2ccc(NS(=O)(=O)c3ccc(F)cc3)cc2C1=O
inactive: all assays above

COc1ccc(S(=O)(=O)Nc2ccc3c(c2)C(=O)N([C@@H](C)CO)C[C@H](C)[C@@H](CN(C)Cc2ccc(C(F)(F)F)cc2)OCCCC[C@@H](C)O3)cc1
not listed: [7]
inactive: all other assays above

O=C(Nc1ccc(C(F)(F)F)cc1)Nc1ccc2c(c1)[C@@H]1C[C@H](CC(=O)N3CCc4ccccc4C3)O[C@H](CO)[C@@H]1O2
inactive: all assays above

C[C@H](CO)N1C[C@H](C)[C@H](CN(C)Cc2ccc(C(F)(F)F)cc2)OCCCC[C@H](C)Oc2ccc(NC(=O)NC3CCCCC3)cc2C1=O
inactive: all assays above

COc1ccc(S(=O)(=O)N2CCCCN3[C@H](CO)[C@@H](c4ccc(C#CC(C)C)cc4)[C@H]3C2)cc1
not listed: [7]
inactive: all other assays above

C[C@H](CO)N1C[C@H](C)[C@@H](CN(C)Cc2ccc(C(F)(F)F)cc2)OCCCC[C@H](C)Oc2ccc(NC(=O)Nc3ccc(F)cc3)cc2C1=O
not listed: [7]
inactive: all other assays above

C[C@H]1CN([C@@H](C)CO)S(=O)(=O)c2ccc(C#Cc3ccncc3)cc2O[C@H]1CN(C)C(=O)C1CCCCC1
inactive: all assays above

Cc1ccc(S(=O)(=O)Nc2ccc3c(c2)C(=O)N([C@H](C)CO)C[C@H](C)[C@@H](CN(C)S(=O)(=O)c2ccc(Cl)cc2)OCCCC[C@H](C)O3)cc1
not listed: [7]
inactive: all other assays above

C[C@@H]1CCCCO[C@H](CN(C)S(=O)(=O)c2ccccc2)[C@H](C)CN([C@@H](C)CO)C(=O)c2cc(NS(=O)(=O)c3ccc(Cl)cc3)ccc2O1
not listed: [7]
inactive: all other assays above

COc1ccccc1C(=O)Nc1ccc2c(c1)C(=O)N(C)[C@@H]1CC[C@@H](CC(=O)NCc3ccc(Cl)c(Cl)c3)O[C@H]1CO2
inactive: all assays above

COc1ccc2c3c([nH]c2c1)[C@H](CO)N(C(=O)Nc1cccc(F)c1)CC31CCN(S(=O)(=O)c2cccc(C)c2)CC1
inactive: all assays above

O=C(C1CCC1)N1CC(=O)N2[C@H](C1)[C@H](c1ccc(C#Cc3cccc(F)c3)cc1)[C@@H]2CO
not listed: [7]
inactive: all other assays above

C[C@H]1CCCCO[C@H](CN(C)C(=O)C2CCCCC2)[C@@H](C)CN([C@@H](C)CO)C(=O)c2cc(NS(=O)(=O)c3ccc(Cl)cc3)ccc2O1
inactive: all assays above

CO[C@H]1CN(C)C(=O)c2cc(NC(=O)c3ccc(-c4ccccc4)cc3)ccc2OC[C@@H](C)NC[C@@H]1C
not listed: [7]
inactive: all other assays above

COc1ccc(-c2ccc3c(c2)[C@@H]2[C@@H](CCN2S(=O)(=O)c2ccc(OC)cc2)[C@@H](CO)N3C)cc1
inactive: all assays above

Cc1ccc(S(=O)(=O)N(C)C[C@H]2Oc3cc(C#Cc4ccncc4)ccc3S(=O)(=O)N([C@H](C)CO)C[C@H]2C)cc1
inactive: all assays above

O=C(Nc1ccc(F)cc1)N1CC(=O)N2[C@@H](CO)[C@@H](c3ccc(C#Cc4ccc(F)cc4)cc3)[C@@H]2C1
inactive: all assays above

C[C@@H]1CN([C@H](C)CO)C(=O)c2cc(NC(=O)Nc3cccc4ccccc34)ccc2O[C@@H]1CN(C)C(=O)Nc1cccc2ccccc12
inactive: all assays above

C[C@@H]1CN([C@H](C)CO)S(=O)(=O)c2ccc(-c3ccc(C#N)cc3)cc2O[C@@H]1CN(C)Cc1cccc(F)c1
inactive: all assays above

COc1ccc(S(=O)(=O)Nc2ccc3c(c2)CC(=O)N([C@@H](C)CO)C[C@@H](C)[C@H](CN(C)Cc2ccc(C(F)(F)F)cc2)O3)cc1
inactive: all assays above

C[C@@H]1CN([C@H](C)CO)C(=O)CCCn2cc(nn2)CO[C@H]1CN(C)C(=O)Nc1ccc(-c2cccs2)cc1
inactive: all assays above

C[C@@H]1CN([C@H](C)CO)C(=O)c2cc(NC(=O)Cc3ccccc3)ccc2O[C@@H](C)CCCCO[C@@H]1CN(C)Cc1ccc(C(F)(F)F)cc1
inactive: all assays above

CC(C)CC1NC(=S)N(Cc2ccccc2)C1=O (stereo not drawn)
inactive: all assays above

CC(C)CC#Cc1ccc2c(c1)O[C@H](CN(C)S(=O)(=O)c1ccc(F)cc1)[C@@H](C)CN([C@@H](C)CO)S2(=O)=O
inactive: all assays above

C[C@@H]1CCCCO[C@H](CN(C)C(=O)Nc2ccc(C(F)(F)F)cc2)[C@@H](C)CN([C@@H](C)CO)C(=O)c2cc(NC(=O)Nc3ccc(C(F)(F)F)cc3)ccc2O1
inactive: all assays above
